# Results as given in the supplement of paper PMC8728848.
# The full list was thinned out, with the strongest signals kept by preference.
# Legend:
# Test in all cases: glycan array binding signal (z-score within array); higher = stronger binding
# Details in all cases: glycan notation: IUPAC condensed, linker removed
# Fuc(a1-2)Gal(b1-3)GalNAc = target: Fuc(a1-2)Gal(b1-3)GalNAc
# Method in brief: (§1)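 From the Consortium for Functional Glycomics database, 3228 arrays were curated, keeping only those whose protein sequence was available. Binding is given as a within-array Z-score averaged across arrays sharing a protein sequence and across linkers. Negative Z-scores can be read as non-binding.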
# [1] = target: Fuc(a1-2)Gal(b1-3)GalNAc(b1-3)Gal
# Method in brief: as §1
# [2] = target: Fuc(a1-2)Gal(b1-3)GlcNAc(b1-3)[Neu5Ac(a2-6)Gal(b1-4)GlcNAc(b1-6)]Gal(b1-4)Glc
# Method in brief: as §1
# [3] = target: Fuc(a1-2)Gal(b1-3)[Fuc(a1-4)]GlcNAc(b1-2)Man(a1-3)[Fuc(a1-2)Gal(b1-3)[Fuc(a1-4)]GlcNAc(b1-2)Man(a1-3)]Man(b1-4)GlcNAc(b1-4)GlcNAc
# Method in brief: as §1
# [4] = target: Fuc(a1-2)Gal(b1-4)GlcNAc(b1-2)Man(a1-3)[Fuc(a1-2)Gal(b1-4)GlcNAc(b1-2)Man(a1-6)]Man(b1-4)GlcNAc(b1-4)GlcNAc
# Method in brief: as §1
# [5] = target: Fuc(a1-2)Gal(b1-4)[Fuc(a1-3)]GlcNAc(b1-3)[Neu5Ac(a2-6)Gal(b1-4)GlcNAc(b1-6)]Gal(b1-4)Glc
# Method in brief: as §1
# [6] = target: Fuc(a1-2)[Gal(a1-3)]Gal(b1-3)GlcNAc(b1-6)GalNAc
# Method in brief: as §1
# [7] = target: Fuc(a1-2)[Gal(a1-3)]Gal(b1-4)GlcNAc(b1-2)Man
# Method in brief: as §1
# [8] = target: Fuc(a1-2)[Gal(a1-3)]Gal(b1-4)GlcNAc(b1-6)GalNAc
# Method in brief: as §1
# [9] = target: Fuc(a1-2)[GalNAc(a1-3)]Gal(b1-3)GlcNAc(b1-2)Man(a1-3)[Fuc(a1-2)[GalNAc(a1-3)]Gal(b1-3)GlcNAc(b1-2)Man(a1-6)]Man(b1-4)GlcNAc(b1-4)[Fuc(a1-6)]GlcNAc
# Method in brief: as §1
# [10] = target: Fuc(a1-2)[GalNAc(a1-3)]Gal(b1-4)GlcNAc
# Method in brief: as §1
# [11] = target: Fuc(a1-2)[GalNAc(a1-3)]Gal(b1-4)GlcNAc(b1-2)Man
# Method in brief: as §1
# [12] = target: Fuc(a1-2)[GalNAc(a1-3)]Gal(b1-4)GlcNAc(b1-2)Man(a1-3)[Fuc(a1-2)[GalNAc(a1-3)]Gal(b1-4)GlcNAc(b1-2)Man(a1-6)]Man(b1-4)GlcNAc(b1-4)GlcNAc
# Method in brief: as §1
# [13] = target: Fuc(a1-2)[GalNAc(a1-3)]Gal(b1-4)GlcNAc(b1-3)GalNAc
# Method in brief: as §1
# [14] = target: Fuc(a1-3)[Gal(b1-4)]GlcNAc(b1-2)Man(a1-3)[Fuc(a1-3)[Gal(b1-4)]GlcNAc(b1-2)Man(a1-6)]Man(b1-4)GlcNAc(b1-4)[Fuc(a1-6)]GlcNAc
# Method in brief: as §1
# [15] = target: Fuc(a1-3)[Gal3S(b1-4)]GlcNAc6S
# Method in brief: as §1
# [16] = target: Gal(a1-3)Gal(b1-3)GlcNAc(b1-2)Man(a1-3)[Gal(a1-3)Gal(b1-3)GlcNAc(b1-2)Man(a1-6)]Man(b1-4)GlcNAc(b1-4)GlcNAc
# Method in brief: as §1
# [17] = target: Gal(a1-3)Gal(b1-4)GlcNAc(b1-2)Man(a1-3)[Gal(a1-3)Gal(b1-4)GlcNAc(b1-2)Man(a1-6)]Man(b1-4)GlcNAc(b1-4)GlcNAc
# Method in brief: as §1
# [18] = target: Gal(a1-4)Gal(b1-4)GlcNAc(b1-2)Man(a1-3)[Gal(a1-4)Gal(b1-4)GlcNAc(b1-2)Man(a1-6)]Man(b1-4)GlcNAc(b1-4)GlcNAc
# Method in brief: as §1
# Gal(b1-2)Gal = target: Gal(b1-2)Gal
# Method in brief: as §1
# [19] = target: Gal(b1-3)GlcNAc(b1-2)Man(a1-3)[Gal(b1-3)GlcNAc(b1-2)Man(a1-6)]Man(b1-4)GlcNAc(b1-4)[Fuc(a1-6)]GlcNAc
# Method in brief: as §1
# [20] = target: Gal(b1-3)GlcNAc(b1-3)Gal(b1-4)GlcNAc(b1-3)Gal(b1-4)GlcNAc(b1-2)[Gal(b1-3)GlcNAc(b1-3)Gal(b1-4)GlcNAc(b1-3)Gal(b1-4)GlcNAc(b1-6)]Man(a1-6)[Gal(b1-3)GlcNAc(b1-3)Gal(b1-4)GlcNAc(b1-3)Gal(b1-4)GlcNAc(b1-2)Man(a1-3)]Man(b1-4)GlcNAc(b1-4)[Fuc(a1-6)]GlcNAc
# Method in brief: as §1
# [21] = target: Gal(b1-3)[Fuc(a1-4)]GlcNAc(b1-2)Man
# Method in brief: as §1
# [22] = target: Gal(b1-3)[Neu5Ac(b2-6)]GalNAc
# Method in brief: as §1
# Gal(b1-4)Gal = target: Gal(b1-4)Gal
# Method in brief: as §1
# [23] = target: Gal(b1-4)GlcNAc(b1-2)Man(a1-6)[Man(a1-3)]Man(b1-4)GlcNAc(b1-4)GlcNAc
# Method in brief: as §1
# [24] = target: Gal(b1-4)GlcNAc(b1-2)[Gal(b1-4)GlcNAc(b1-4)]Man(a1-3)[Gal(b1-4)GlcNAc(b1-2)Man(a1-6)]Man(b1-4)GlcNAc(b1-4)GlcNAc
# Method in brief: as §1
binder,measurement,setting,value
PX14343H-pdi-506-26-506 (Parabacteroides distasonis) (protein) QPTGTMTTDSKLTSKESALALTNSAYLKNTVFNKMTPGWGCNTILLLEYMTGKATSENSQSNYKDFQDLLVSDRSLYIEDWWQDCYAGIANCNLALQKLGEFENLDASLVNGYMAEVKFMRALYYFYLVRIFGDVPKITTVQSELGELQVSRAPVKEIYDEIIIPDLLEAEQSDLAFSDHTGRVSMGAVKALLADVYLTYAGYPLQGGKSYYAESAKRSLEVIKSNEYTLFTDYESLRLPSQNNKGEFIYQVQFSLNKRHNESVRIFLPSRSGISAYDLEYGSLIPTKEFVESFEKGDKRTEEKQYFFTNYKGHPSKFSPGAAELEFMDLNGYYIYKFFDQVAVDNTAKSDLNWSVYRYTDVLLMYAEAQVNADGTPNQQSIDIVNQIRGRAGLAPFKQTNASAFLEEVWDQRYFDLCYENKMWFDMLRTRKIRDDKSGEYVDFIGYKTNWGKVYTETQLLFPIPLSERQANPNLTQNQGY,glycan array binding signal (z-score),Fuc(a1-2)Gal(b1-3)GalNAc,-0.509
same,glycan array binding signal (z-score),[1],-0.373
same,glycan array binding signal (z-score),[2],-0.402
same,glycan array binding signal (z-score),[3],-0.174
same,glycan array binding signal (z-score),[4],3.11
same,glycan array binding signal (z-score),[5],-0.392
same,glycan array binding signal (z-score),[6],-0.255
same,glycan array binding signal (z-score),[7],-0.394
same,glycan array binding signal (z-score),[8],-0.381
same,glycan array binding signal (z-score),[9],-0.391
same,glycan array binding signal (z-score),[10],-0.526
same,glycan array binding signal (z-score),[11],-0.523
same,glycan array binding signal (z-score),[12],4.7
same,glycan array binding signal (z-score),[13],-0.4
same,glycan array binding signal (z-score),[14],2.77
same,glycan array binding signal (z-score),[15],-0.299
same,glycan array binding signal (z-score),[16],3.96
same,glycan array binding signal (z-score),[17],6.89
same,glycan array binding signal (z-score),[18],0.705
same,glycan array binding signal (z-score),Gal(b1-2)Gal,-0.367
same,glycan array binding signal (z-score),[19],0.737
same,glycan array binding signal (z-score),[20],3.2
same,glycan array binding signal (z-score),[21],-0.12
same,glycan array binding signal (z-score),[22],-0.512
same,glycan array binding signal (z-score),Gal(b1-4)Gal,1.08
same,glycan array binding signal (z-score),[23],5.33
same,glycan array binding signal (z-score),[24],0.486
